Bioassay records deposited in PubChem BioAssay by several laboratories.
SENP6 block = inhibitors of human SENP6 protease; Q9GZR1; Recombinant SENP6 catalytic domain, aminoluciferin luminescence; inhibition, % at 10 µM; 330,000 tested, 1.8% active; AID 2599;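 active = inhibition above about 50% at the single tested dose, limit read from the data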;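 also: plate controls were DMSO wells with enzyme for no effect and DMSO wells lacking enzyme for full effect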
SENP8 block-1 = SENP8 protease inhibition | Q96LD8 | purified SENP8, Z-RLRGG-aminoluciferin cleavage, luminescence | inhibition, % at 10 µM | 330,000 tested, 1.2% active | AID 2540; in the data active = inhibition above about 50%
HSP90 refold inh = blocks HSP90-mediated luciferase refolding in reticulocyte lysate; inhibition, % at 5.6 µM; Rabbit reticulocyte lysate, luciferase refolding luminescence, 3 h; 290,000 tested, 0.91% active;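 active = inhibition above the screen-wide mean plus 3 SD, computed separately per campaign, cut at about 16% in these data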;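 also: 0% = DMSO wells and 100% = 60 µM geldanamycin wells; inhibitors lower the luminescence because luciferase stays unfolded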
SENP8 block-2 = SENP8 (human) protease inhibition; AID 602440; recombinant SENP8, Nedd8 substrate fluorescence; inhibition, % at 20 µM; 360,000 tested, 0.64% active; in the data active = inhibition mostly above about 40%, no sharp cut-off; inactive = mostly below about 27%
SENP7 inh = inhibitors of human SENP7 protease; inhibition, % at 5 µM; recombinant SENP7, Z-RLRGG-aminoluciferin luminescence, 40 min; AID 434973; Q9BQF6; 330,000 tested, 1.5% active;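 active = inhibition above about 50% at the single test dose, limit read from the data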;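 also: plate controls were DMSO with enzyme for no effect and no enzyme buffer wells for full effect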
Target sequence (Q9BQF6 706-1050 limits assumed): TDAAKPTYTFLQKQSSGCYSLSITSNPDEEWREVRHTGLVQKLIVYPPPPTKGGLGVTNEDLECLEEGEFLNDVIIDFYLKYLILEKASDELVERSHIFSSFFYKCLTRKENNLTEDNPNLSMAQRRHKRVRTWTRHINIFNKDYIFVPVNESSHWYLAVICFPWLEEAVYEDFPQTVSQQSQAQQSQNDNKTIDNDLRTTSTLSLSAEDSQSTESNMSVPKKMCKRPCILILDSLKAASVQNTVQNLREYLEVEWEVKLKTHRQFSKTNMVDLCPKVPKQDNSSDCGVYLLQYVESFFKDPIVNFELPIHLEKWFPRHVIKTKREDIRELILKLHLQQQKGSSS
SENP8 conf = confirmation of human SENP8 protease inhibitors. shares compounds with SENP7 inh. Recombinant SENP8, Z-RLRGG-aminoluciferin luminescence, 60 min. inhibition, % at 12.5 µM. 6,200 tested, 40% active;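 active = mean inhibition across replicates above about 50%, limit read from the data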
SENP6 confirm = human SENP6 inhibition, confirmed; shares compounds with SENP7 inh; 6,200 tested, 58% active; AID 488915; inhibition, % at 12.5 µM; recombinant SENP6, Z-RLRGG-aminoluciferin luminescence
SENP7 conf = human SENP7 inhibition, confirmed | shares compounds with SENP7 inh | recombinant SENP7, Z-RLRGG-aminoluciferin luminescence, 40 min | inhibition, % at 12.5 µM | 6,200 tested, 69% active | AID 488917
Casp3 SENP sel = selectivity test for SENP inhibitors: human caspase-3 inhibition. shares compounds with SENP7 inh. purified caspase-3, Z-DEVD-aminoluciferin luminescence, 60 min. inhibition, % at 12.5 µM. 6,200 tested, 60% active. AID 488918;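 active = mean inhibition above about 50%, limit read from the data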;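 also: plate controls were enzyme with DMSO for no effect and wells without caspase-3 for full effect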
Target sequence (P42574 28-227 limits assumed): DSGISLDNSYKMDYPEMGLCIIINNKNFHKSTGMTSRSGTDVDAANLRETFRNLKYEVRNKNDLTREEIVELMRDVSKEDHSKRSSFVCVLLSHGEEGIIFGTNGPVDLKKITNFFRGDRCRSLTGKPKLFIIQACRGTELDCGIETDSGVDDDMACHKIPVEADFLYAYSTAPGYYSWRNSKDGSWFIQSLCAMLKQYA
Luc interf = interferes with luciferase luminescence in SENP counter-screen; shares compounds with SENP7 inh; Pre-incubated SENP8/Z-RLRGG-aminoluciferin, luciferase luminescence interference; inhibition, % at 12.5 µM; 6,200 tested, 39% active; AID 488919;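 active = mean inhibition above about 50% when retested at one dose, limit read from the data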;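 also: plate controls were DMSO wells with completed reaction for no effect and substrate without enzyme for full effect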
Starred values were filed as active, the others as inactive; nt = no result given. Sampled rows, rich in hits. Any-hit rate of the full collection: about 2.8%.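 The calls were made as follows, unless noted: active = mean inhibition above about 50% in the one-dose retest (limit read from the data); inactive = the rest.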

SMILES | SENP6 block | SENP8 block-1 | HSP90 refold inh | SENP8 block-2 | SENP7 inh | SENP8 conf | SENP6 confirm | SENP7 conf | Casp3 SENP sel | Luc interf
N#Cc1c(/N=C/c2ccco2)sc2c1CCC2 | -6 | 19 | 4 | -18 | -5 | nt | nt | nt | nt | nt
COc1cc(C(=O)N=c2sc3ccccc3n2C)cc(OC)c1OC | -22 | -14 | 5 | -401 | 2 | nt | nt | nt | nt | nt
CCOC(=O)c1ccc(N2C(=O)c3n[nH]c(-c4ccco4)c3C2c2cccc([N+](=O)[O-])c2)cc1 (stereo not given) | -23 | -4 | 1 | 18 | 2 | nt | nt | nt | nt | nt
CCOC(=O)c1sc(-c2ccc(F)cc2)cc1N | 11 | -15 | -1 | -228 | 1 | nt | nt | nt | nt | nt
COc1ccccc1NC(=O)c1ccc2c(c1)OCO2 | 60* | 38 | 7 | 4 | 51* | 51* | 48 | 84* | 79* | 60*
CCOC(=O)c1cnn(-c2cc(C)cc(C)c2)c1N | 8 | 10 | 0 | 1 | 1 | nt | nt | nt | nt | nt
O=C(ONc1ccc(N=NC(=O)c2ccccc2O)cc1)c1ccccc1 | 91* | 85* | -3 | 32 | 56* | 26 | 27 | 24 | 85* | 7
O=C(NC1(O)C(=O)c2ccccc2C1=O)c1ccc(C(F)(F)F)cc1 | 74* | 67* | 6 | 81* | 80* | 79* | 91* | 84* | 8 | 6
CCCc1cc(=O)oc2c(CN(CC)CC)c(O)c(Cl)cc12 | -20 | -4 | 3 | -452 | -1 | nt | nt | nt | nt | nt
O=C(Nc1ccc(Cl)cc1[N+](=O)[O-])c1ccc2c(c1)OCCO2 | 17 | -16 | 1 | 9 | 64* | 15 | 10 | 8 | 6 | -5
CN1C(=O)CC(Nc2cccc3cccc(N)c23)C1=O (stereo not given) | -10 | 44 | 1 | 13 | 61* | 9 | 24 | 7 | -2 | -3
CC1(C)Cc2c(sc(NC(=O)C(=O)N3CCCC3)c2C(=O)O)CO1 | 4 | -7 | -3 | 22 | 15 | nt | nt | nt | nt | nt
Cc1cc(C)nc(SCC(=O)N/N=C/c2cccs2)n1 | -12 | -5 | -5 | 6 | 0 | nt | nt | nt | nt | nt
CC(C)COc1ccc(/C=C2/Sc3ccccc3C2=O)cc1 | 96* | 94* | -2 | -274 | 95* | 4 | 22 | 23 | 16 | 12
COc1cc(N(C(=O)Cc2cccs2)C(C(=O)NC2CCCCC2)c2ccc(C)cc2)ccc1-n1cnnn1 (stereo not given) | -29 | 1 | 2 | 3 | 1 | nt | nt | nt | nt | nt
Cc1ccc(N2C(=O)CC(Sc3ncccc3C(=O)O)C2=O)cc1 (stereo not given) | 7 | 3 | 1 | 12 | 7 | nt | nt | nt | nt | nt
O=C(O)c1ccc(-n2cncn2)c([N+](=O)[O-])c1 | -8 | -7 | -3 | -64 | 0 | nt | nt | nt | nt | nt
COCCCNc1oc(/C=C/c2ccccc2)nc1C#N | 28 | 12 | 0 | -263 | 21 | nt | nt | nt | nt | nt
C/C(=N/OC(=O)c1ccccc1Br)c1ccc(C)cc1 | 61* | 44 | 0 | 6 | 30 | 28 | 31 | 72* | 23 | 11
CCCCN1C(=O)c2ccc(C(=O)Nc3cccc(C)c3C)cc2C1=O | -4 | -1 | 4 | 12 | 4 | nt | nt | nt | nt | nt
Oc1ccc(NCc2cccc(OCc3ccc(F)cc3)c2)cc1 | 8 | -5 | 4 | 32 | 35 | nt | nt | nt | nt | nt
CCN(CC)S(=O)(=O)c1ccc(C(=O)N(c2ccc(C)cc2)C2C=CS(=O)(=O)C2)cc1 (stereo not given) | -15 | -8 | -2 | 28 | -1 | nt | nt | nt | nt | nt
COc1ccc(OC)c(N=C2SCCCN2C(=O)c2ccc(N3C(=O)CCC3=O)cc2)c1 | -20 | -9 | nt | nt | -12 | nt | nt | nt | nt | nt
CC1(C)Cc2c(sc(NC(=O)c3ccccc3)c2C(=O)O)CO1 | -16 | 64* | 9 | -49 | 44 | 77* | 69* | 86* | 82* | 59*
CCCCNC(=O)Cn1nc(Cc2ccncc2)c2ccccc2c1=O | 0 | 2 | 7 | 18 | 4 | nt | nt | nt | nt | nt
SMILES | SENP6 block | SENP8 block-1 | HSP90 refold inh | SENP8 block-2 | SENP7 inh | SENP8 conf | SENP6 confirm | SENP7 conf | Casp3 SENP sel | Luc interf
O=C(Nc1nccs1)C(Br)C(Br)c1ccccc1 (stereo not given) | 84* | 79* | 3 | 3 | 91* | 76* | 73* | 95* | 85* | 9
Cn1nnnc1Sc1ncnc2scc(-c3cccc(S(C)(=O)=O)c3)c12 | 2 | -10 | nt | -11 | -6 | nt | nt | nt | nt | nt
COC(=O)c1ccnc(SCC(=O)c2ccccc2)c1 | 74* | 53* | 1 | 2 | 70* | 60* | 55* | 82* | 74* | 64*
Cc1csc(NC(=O)c2ccc3ccccc3n2)n1 | 83* | 75* | 7 | 2 | 80* | 4 | 82* | 95* | 49 | 15
CSc1nc2ccc(NC(=O)c3cc4ccccc4o3)cc2s1 | 5 | 69* | -3 | -184 | 93* | -5 | 60* | 84* | 42 | 0
CCN(CC)S(=O)(=O)c1ccc(C)c(C(=O)Oc2cccc(-c3cnc4ccccc4n3)c2)c1 | 0 | -10 | 1 | 1 | 1 | nt | nt | nt | nt | nt
Cc1cc(C)cc(NS(=O)(=O)c2cc(Br)cnc2N)c1 | 4 | -12 | -3 | -6 | 12 | nt | nt | nt | nt | nt
N/C(=N\OC(=O)c1cccs1)c1ccccc1 | -8 | 91* | -7 | 3 | 99* | 93* | 95* | 101* | 97* | 93*
O=C(CSc1ccc(C(F)(F)F)cn1)Nc1ccccc1 | -10 | 1 | -2 | -7 | -1 | nt | nt | nt | nt | nt
CN(CC(=O)Nc1ccccc1N1CCOCC1)CC(=O)Nc1ccc(F)c(F)c1F | 2 | 7 | 3 | 18 | 0 | nt | nt | nt | nt | nt
CC(OC(=O)c1ccccc1Nc1ccc(SC(F)F)cc1)C(N)=O (stereo not given) | 5 | -10 | 9 | -119 | -6 | nt | nt | nt | nt | nt
O=C(Nc1ccccc1Cl)c1cc2ccccc2o/c1=N\O | 56* | 15 | 2 | 14 | 81* | 1 | 6 | 81* | 56* | 32
Cc1ccnc(NC(=O)c2ccccc2[N+](=O)[O-])c1 | 19 | -1 | 2 | 29 | -10 | nt | nt | nt | nt | nt
N=c1cc(C2(O)CCCCC2)n2c(nc3ccccc32)s1 | 62* | 26 | 9 | 9 | 58* | 43 | 42 | 80* | 62* | 54*
CC(O)(c1cccc(F)c1)c1nc(-c2ccccc2)cs1 (stereo not given) | nt | nt | nt | 26 | nt | nt | nt | nt | nt | nt
COc1ccc2c(c1OC)C(=O)N1c3ccccc3SC21 (stereo not given) | 50* | 28 | 0 | -307 | 12 | 40 | 37 | 78* | 58* | 29
O=C(Nc1ccc(F)c([N+](=O)[O-])c1)c1ccc2c(c1)OCCO2 | 57* | 29 | -2 | 9 | 69* | 31 | 41 | 87* | 61* | 40
Cc1cc(/C=C(\C#N)C(=O)O)c(C)n1CC(C)C | 2 | 7 | -2 | -50 | 0 | nt | nt | nt | nt | nt
